Experimental data reported in PubChem BioAssay (EPA / NIEHS).
Where “and” joins values, the source holds several entries; their conditions need not be identical. Equal entries are not always repeated. Where a structure was tested more than once in an assay, its records may differ in their call. Calls of active or inactive are those of the source. How the source made its calls: active means hit-call score of the fitted dose curve at least 0.9, where 1 is the maximum; inactive means score below 0.9.

What was measured:
Settings in all cases: primary human HUVEC with PBMC; actives raise or lower the signal
[1] = read-out: Monocyte Chemoattractant Protein-1 (MCP1), CCL2 (gene 6347); experiment: BSK_LPS_MCP1: BioMAP Diversity Plus: LPS Assay for Monocyte Chemoattractant Protein-1 (MCP1) Biomarker Activity (AID 2283081);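 on AC50: secreted MCP-1 protein quantified by ELISA in culture supernatant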
Method in brief: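 Human endothelial–PBMC co-cultures were dosed with chemical, then LPS-driven MCP-1 levels were quantified by ELISA at 24 h. Activity in either direction was fitted versus DMSO negative control.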

[2] = BSK_LPS_PGE2: BioMAP Diversity Plus: LPS Assay for Prostaglandin E2 (PGE2) Biomarker Activity (AID 2283082);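 on AC50: secreted prostaglandin E2 measured by ELISA in LPS-stimulated co-culture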
Method in brief: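 Compounds were added to the LPS co-culture of endothelium and PBMC, and PGE2 was measured by ELISA after 24 h. Responses in either direction were fitted with DMSO as baseline.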

[3] = read-out: Macrophage colony-stimulating factor (MCSF), CSF1 (gene 1435); experiment: BSK_LPS_MCSF: BioMAP Diversity Plus: LPS Assay for Macrophage colony-stimulating factor (MCSF) Biomarker Activity (AID 2283083)
Method in brief: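 ELISA readout of M-CSF after 24 h compound exposure in a human endothelial/PBMC co-culture. Activity, in either direction, is fitted relative to DMSO vehicle.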

[4] = read-out: Tissue Factor, F3 (gene 2152); experiment: BSK_LPS_TissueFactor: BioMAP Diversity Plus: LPS Assay for Tissue Factor Biomarker Activity (AID 2283084)
Method in brief: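 ELISA signal for cell-surface Tissue Factor (CD142) was read 24 h after compound dosing of an LPS-stimulated human endothelial–PBMC primary co-culture. Gain or loss of signal was scored relative to DMSO.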

[5] = read-out: Tumor necrosis factor (Homo sapiens) (UniProt P01375); experiment: BSK_LPS_TNFa: BioMAP Diversity Plus: LPS Assay for Tumour Necrosis Factor alpha (TNFa) Biomarker Activity (AID 2283085);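 on AC50: TNFa protein level quantified by ELISA in the co-culture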
Method in brief: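 Cells (umbilical vein endothelium plus peripheral blood mononuclear cells) were dosed with chemical, incubated 24 h, then TNFa was quantified by ELISA; values derive from bidirectional fitting with DMSO as baseline.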

[6] = read-out: Vascular cell adhesion molecule 1 (VCAM1), VCAM1 (gene 7412); experiment: BSK_LPS_VCAM1: BioMAP Diversity Plus: LPS Assay for Vascular cell adhesion molecule 1 (VCAM1) Biomarker Activity (AID 2283086)
Method in brief: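 Cells are dosed in an LPS-stimulated endothelial/mononuclear co-culture and, after 24 h, VCAM-1 is quantified by ELISA. Activity in either direction is fitted relative to the DMSO negative control.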

CD38, CD38 (gene 952) = experiment: BSK_SAg_CD38: BioMAP Diversity Plus: SAg Assay for CD38 Biomarker Activity (AID 2283087)
Method in brief: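 CD38 quantified by ELISA (fluorescence) in a superantigen-activated endothelial cell–PBMC co-culture at 24 h post-dose. Activity fitted in both directions relative to DMSO; parallel SRB and Alamar Blue cytotoxicity read-outs.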

CD40, CD40 (gene 958) = experiment: BSK_SAg_CD40: BioMAP Diversity Plus: SAg Assay for CD40 Biomarker Activity (AID 2283088)
Method in brief: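 Compounds were dosed onto a human primary endothelial–PBMC co-culture, and after 24 h CD40 was quantified by ELISA using a fluorescence signal. Activity in either direction was fitted relative to DMSO.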

CD69, CD69 (gene 969) = experiment: BSK_SAg_CD69: BioMAP Diversity Plus: SAg Assay for CD69 Biomarker Activity (AID 2283089);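 on AC50: cell surface CD69 protein quantified by ELISA with fluorescence detection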
Method in brief: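 Values derive from bidirectional fitting relative to DMSO vehicle. Cells: umbilical vein endothelium plus peripheral blood mononuclear cells, treated 24 h before fluorescent ELISA for CD69.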

[7] = read-out: Monocyte Chemoattractant Protein-1 (MCP1), CCL2 (gene 6347); experiment: BSK_SAg_MCP1: BioMAP Diversity Plus: SAg Assay for Monocyte Chemoattractant Protein-1 (MCP1) Biomarker Activity (AID 2283090)
Method in brief: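 Values derive from bidirectional fitting of ELISA-measured MCP1 against DMSO controls. Readings were taken 24 h after dosing human vascular endothelial cells co-cultured with peripheral blood mononuclear cells under superantigen stimulation.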

Measured: AC50

Chain of Tumor necrosis factor (Homo sapiens) (P01375 whole entry, looked up): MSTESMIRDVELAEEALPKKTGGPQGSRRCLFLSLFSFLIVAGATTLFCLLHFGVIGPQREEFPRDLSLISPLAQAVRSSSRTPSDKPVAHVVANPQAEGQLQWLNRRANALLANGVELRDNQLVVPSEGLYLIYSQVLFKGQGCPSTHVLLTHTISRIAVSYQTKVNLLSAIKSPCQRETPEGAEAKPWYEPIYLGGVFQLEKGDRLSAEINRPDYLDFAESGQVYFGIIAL

CNC(=O)CSP(=S)(OC)OC
inactive: all assays above

COP(=O)(OC)OC=C(Cl)Cl
active: [3] 20 µM | [6] 30.1 µM | [7] 17.5 µM
not listed: [5]
inactive: all other assays above

CCN(CC)C(=O)SCc1ccc(Cl)cc1
active: [2] 7.03 µM
inactive: all other assays above

CCC(C)(C)C(=O)OC1=C(c2ccc(Cl)cc2Cl)C(=O)OC12CCCCC2
inactive: [2]
active: [1] 31.2 µM | [3] 17.5 µM | [4] 14.1 µM | [5] 32.5 µM | [6] 24.4 µM | CD38, CD38 (gene 952) 10.3 µM | CD40, CD40 (gene 958) 10.6 µM | CD69, CD69 (gene 969) 14.9 µM | [7] 16.7 µM

O=C(O)C(F)(F)C(F)(F)C(F)(F)C(F)(F)C(F)(F)C(F)(F)C(F)(F)F
inactive: [1] | [2] | [3] | [4] | [6] | CD38, CD38 (gene 952) | CD40, CD40 (gene 958) | CD69, CD69 (gene 969) | [7]
active: [2] 35.5 µM and 27.5 µM

COc1nn(CSP(=S)(OC)OC)c(=O)s1
active: [2] 12.6 µM
inactive: all other assays above

CC(C)(C)C(O)C(Oc1ccc(Cl)cc1)n1cncn1 (configuration not stated)
inactive: [1] | [2] | [3] | [4] | [6] | CD38, CD38 (gene 952) | CD40, CD40 (gene 958) | CD69, CD69 (gene 969) | [7]
active: [2] 3.1 µM | [3] 20 µM | CD38, CD38 (gene 952) 4.99 µM | CD40, CD40 (gene 958) 8.99 µM

COc1cc(OC)nc(NC(=O)NS(=O)(=O)c2cc(NC=O)ccc2C(=O)N(C)C)n1
inactive: all assays above

CCS(=O)(=O)c1cccnc1S(=O)(=O)NC(=O)Nc1nc(OC)cc(OC)n1
active: [2] 2.31 µM
not listed: [5]
inactive: all other assays above

COC(=O)c1ccccc1S(=O)(=O)NC(=O)N(C)c1nc(C)nc(OC)n1
not listed: [5]
inactive: all other assays above

C#CCN1C(=O)COc2cc(F)c(N3C(=O)C4=C(CCCC4)C3=O)cc21
active: CD38, CD38 (gene 952) 14.2 µM
not listed: [5]
inactive: all other assays above

COC(=O)c1ccccc1CS(=O)(=O)NC(=O)Nc1nc(OC)cc(OC)n1
active: CD69, CD69 (gene 969) 5.03 µM
not listed: [5]
inactive: all other assays above

CCC(C)(NC(=O)c1cc(Cl)c(C)c(Cl)c1)C(=O)CCl (configuration not stated)
active: [1] 12.2 µM | [3] 13 µM | [4] 5.21 µM | [6] 8.9 µM | CD38, CD38 (gene 952) 6.39 µM | CD40, CD40 (gene 958) 7.22 µM | CD69, CD69 (gene 969) 14.3 µM | [7] 10.3 µM
inactive: [2]

CCCN(CCC)c1c([N+](=O)[O-])cc(C(F)(F)F)cc1[N+](=O)[O-]
inactive: [2] | [4] | [7]
active: [1] 36.2 µM | [3] 20 µM | [6] 29.3 µM | CD38, CD38 (gene 952) 15.2 µM | CD40, CD40 (gene 958) 29.5 µM | CD69, CD69 (gene 969) 30.2 µM

CC1(c2ccc(Oc3ccccc3)cc2)OC(=O)N(Nc2ccccc2)C1=O (configuration not stated)
active: [1] 29.5 µM | [2] 6.92 µM | [3] 20 µM | [4] 28.4 µM | [6] 20 µM | CD38, CD38 (gene 952) 19.9 µM | CD40, CD40 (gene 958) 15.8 µM | CD69, CD69 (gene 969) 20 µM | [7] 19.8 µM

O=[N+]([O-])/N=C1\NCCN1Cc1ccc(Cl)nc1
not listed: [5]
inactive: all other assays above

Oc1cc(Cl)ccc1Oc1ccc(Cl)cc1Cl
active: [1] 19.9 µM [middle of 4 runs] | [2] 6.07 µM [middle of 4 runs] | [3] 18.7 µM [middle of 4 runs] | [4] 28.1 µM and 14.7 µM and 30.3 µM | [6] 25.8 µM [middle of 4 runs] | CD38, CD38 (gene 952) 12.4 µM [middle of 4 runs] | CD40, CD40 (gene 958) 12.9 µM [middle of 4 runs] | CD69, CD69 (gene 969) 13.5 µM and 14.7 µM and 14.4 µM | [7] 12.5 µM [middle of 4 runs]

O=C(Nc1ccccc1)Nc1cnns1
not listed: [5]
inactive: all other assays above
